Only a selection was taken, and hits are over-represented in it overall.
T cruzi growth-1 – T. cruzi intracellular proliferation inhibitors, primary screen, cell-based, beta-gal Tulahuen parasites, NIH3T3 host, luminescence | T. cruzi beta-gal in NIH3T3, GalScreen luminescence, 90 h | inhibition, % at 8.34 µM | 77,000 tested, 5.9% active | AID 624255, 2012;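 active = mean inhibition above about 93%, with at least 55% of replicates each passing it, limit read from the data, passing the limit was not always enough; inconclusive = only one of those two conditions holds; inactive = neither condition holds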
C diff HTS – C. difficile growth inhibitors, primary screen, HTS. 86,000 tested, 0.25% active. AID 1259249, 2017. Clostridium difficile clinical isolate growth, OD600, 24 h; stronger effect = lower value. growth activity, negative = inhibition, % at 16 µg/mL (by protocol);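 active = mean growth activity at or below -80% and every replicate also at or below -80%; inconclusive = mean at or below -80% but some replicate above -80%; inactive = mean growth activity above -80%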
T cruzi growth-2 – T. cruzi intracellular proliferation inhibitors, confirmation, cell-based, NIH3T3 host, beta-gal parasite, luminescence, cherry-pick; T. cruzi beta-gal in NIH3T3, GalScreen luminescence, 90 h; inhibition, % at 8.35 µM; shares compounds with T cruzi growth-1; 5,600 tested, 72% active; AID 651739, 2012;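 active = mean replicate inhibition above about 95% and at least 55% of replicates individually reaching it, limit read from the data; inconclusive = only one of the two criteria is met; inactive = neither criterion is met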
T cruzi growth-3 – inhibitors of intracellular T. cruzi replication, confirmation, NIH3T3 host cells, beta-gal parasites, cherry-pick, set 2; shares compounds with T cruzi growth-1; T. cruzi beta-gal in NIH3T3, GalScreen luminescence, 90 h; inhibition, % at 2.09 µM; 5,600 tested, 21% active;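 active = mean inhibition above about 95%, with at least 55% of replicates also reaching it, limit read from the data; inconclusive = meets just one of the two conditions; inactive = meets neither condition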
3T3 cytotox – cytotoxicity in mouse NIH/3T3 fibroblasts, confirmation, cytotoxicity control for T. cruzi proliferation inhibitor project, cell-based, cherry-pick, single point. shares compounds with T cruzi growth-1. NIH/3T3 viability, CellTiter-Glo ATP luminescence, 90 h. cytotoxicity (signal decrease), % at 8.35 µM. 5,600 tested, 14% active. AID 651742, 2012;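 active = mean signal decrease across replicates above about 35% based on untreated-well scatter, with enough replicates individually passing, limit read from the data; inconclusive = no rule stated though some were filed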
NIH3T3 tox 2 – NIH/3T3 fibroblast cytotoxicity, confirmation, cytotoxicity control, cell-based, cherry-pick, single point, set 2. shares compounds with T cruzi growth-1. NIH/3T3 viability, CellTiter-Glo ATP luminescence, 90 h. inhibition, % at 24.9 µM. 5,600 tested, 56% active;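 active = mean loss of cell viability signal at or above a set limit, and enough replicates individually reaching it; inconclusive = meets only the mean limit or only the replicate share; inactive = meets neither condition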
Of the large screens only hits and unclear results are named; the others gave an inactive call (follow-up assays come after a bar, where shown).

CCC(=O)N1C[C@H](C)[C@@H](OC)CN(C)C(=O)c2ccc(NC(=O)CC(F)(F)F)cc2OC[C@H]1C	none (no result: T cruzi growth-1)
CNC(=O)C[C@@H]1CC[C@H]2[C@@H](COc3ccc(NC(=O)c4cccs4)cc3C(=O)N2C)O1	none
C[C@H]1CCCCO[C@H](CN(C)Cc2ccc(C(=O)O)cc2)[C@@H](C)CN([C@@H](C)CO)C(=O)c2cc(NC(=O)Nc3cccc4ccccc34)ccc2O1	none
COCC(=O)N(C[C@H]1N[C@H](CO)[C@@H]1c1ccc(-c2cncnc2)cc1)C(C)C	none (no result: T cruzi growth-1)
C[C@H](CO)N1C[C@H](C)[C@@H](CN(C)CC2CC2)Oc2ccc(NC(=O)Cc3cn(C)c4ccccc34)cc2CC1=O	none
CN1[C@@H]2c3ccc(-c4ccccc4)c(=O)n3C[C@@H]2[C@@H](CO)[C@@H]1C(=O)Nc1ccccc1	T cruzi growth-1 101 | T cruzi growth-2 inactive | T cruzi growth-3 inactive | 3T3 cytotox inactive | NIH3T3 tox 2 inactive
C[C@H]1CN([C@@H](C)CO)S(=O)(=O)c2ccc(C#Cc3ccc(F)cc3)cc2O[C@H]1CN(C)C(=O)c1ccccn1	T cruzi growth-1 inconclusive | T cruzi growth-2 108 | T cruzi growth-3 inactive | 3T3 cytotox inactive | NIH3T3 tox 2 inactive
CN1c2ccc(-c3ccc(F)cc3)cc2[C@H]2[C@H](CCN2C(=O)c2ccncc2)[C@@H]1CO	T cruzi growth-1 inconclusive | T cruzi growth-2 110 | T cruzi growth-3 inactive | 3T3 cytotox inactive | NIH3T3 tox 2 inconclusive
C[C@H]1CN([C@@H](C)CO)C(=O)c2cc(C#CCc3ccccc3)cnc2O[C@H]1CN(C)Cc1cccc(C(=O)O)c1	none
O=C(c1cccnc1)N1C[C@H]2[C@@H](c3ccccc31)[C@@H](CO)N2C(=O)C1CCCC1	none
C[C@H]1CCCCO[C@@H](CN(C)C(=O)Nc2ccc(C(F)(F)F)cc2)[C@@H](C)CN([C@@H](C)CO)C(=O)c2cc(NC(=O)c3ccncc3)ccc2O1	T cruzi growth-1 108 | T cruzi growth-2 109 | T cruzi growth-3 inactive | 3T3 cytotox inactive | NIH3T3 tox 2 inconclusive
O=S(=O)(Cc1ccccc1)N1CCCCN2[C@@H](CO)[C@@H](c3ccc(-c4cncnc4)cc3)[C@@H]2C1	none
Cc1noc(C)c1NC(=O)N(C)C[C@H]1Oc2c(NS(=O)(=O)c3c(C)noc3C)cccc2C(=O)N([C@H](C)CO)C[C@H]1C	T cruzi growth-1 104.3 | T cruzi growth-2 inactive | T cruzi growth-3 inactive | 3T3 cytotox inactive | NIH3T3 tox 2 inactive
C[C@@H]1CN([C@H](C)CO)C(=O)c2cc(NC(=O)Nc3ccc(C(F)(F)F)cc3)ccc2O[C@@H]1CN(C)Cc1ccc(C(=O)Nc2ccccc2N)cc1	none (no result: C diff HTS)
CC(C)NC(=O)N1CCCCN2[C@H](CO)[C@H](c3ccc(C#CC4CC4)cc3)[C@@H]2C1	none
CC=Cc1ccc2n(c1=O)C[C@@H]1[C@@H](CO)[C@H](C(=O)N(C)C)N(C(=O)CC)[C@H]21 (mixture of isomers)	none (no result: T cruzi growth-1)
COc1ccc(S(=O)(=O)Nc2ccc3c(c2)CC(=O)N([C@@H](C)CO)C[C@H](C)[C@H](CN(C)Cc2ccccc2)O3)cc1	T cruzi growth-1 99 | T cruzi growth-2 99 | T cruzi growth-3 inactive | 3T3 cytotox inactive | NIH3T3 tox 2 inactive
C[C@H](CO)N1C[C@H](C)[C@H](CN(C)Cc2ccccn2)Oc2cc(C#CC3CC3)ccc2S1(=O)=O	none
O=C(C[C@@H]1CC[C@H]2[C@@H](COC[C@@H](O)CN2S(=O)(=O)c2ccccc2)O1)Nc1ccccc1	none
C[C@H](CO)N1C[C@H](C)[C@H](CN(C)Cc2ccc(C(=O)O)cc2)Oc2c(NS(=O)(=O)c3cn(C)cn3)cccc2C1=O	T cruzi growth-1 inconclusive | T cruzi growth-2 inactive | T cruzi growth-3 inactive | 3T3 cytotox inactive | NIH3T3 tox 2 inactive
COc1cccc(S(=O)(=O)N2CCCCN3[C@@H](CO)[C@H](c4ccc(-c5cccnc5)cc4)[C@@H]3C2)c1	T cruzi growth-1 106.8 | T cruzi growth-2 99.9 | T cruzi growth-3 inactive | 3T3 cytotox inconclusive | NIH3T3 tox 2 38.2
CCC(=O)N(C)C[C@H]1Oc2cc(C#CCN(C)C)ccc2S(=O)(=O)N([C@@H](C)CO)C[C@@H]1C	T cruzi growth-1 101.9 | T cruzi growth-2 103.6 | T cruzi growth-3 inconclusive | 3T3 cytotox inactive | NIH3T3 tox 2 inactive
O=C(Nc1cc(F)ccc1F)N1CCCCN2[C@H](CO)[C@H](c3ccc(-c4cncnc4)cc3)[C@@H]2C1	T cruzi growth-1 115 | T cruzi growth-2 inactive | T cruzi growth-3 inactive | 3T3 cytotox inactive | NIH3T3 tox 2 inactive
N#C[C@H]1N[C@H](CO)[C@H]1c1ccc(C#Cc2ccccc2F)cc1	none
C[C@H](CO)N1C[C@H](C)[C@@H](CN(C)C(=O)C2CCCCC2)OCCCC[C@H](C)Oc2ccc(NC(=O)Nc3cccc4ccccc34)cc2C1=O	T cruzi growth-1 118.9 | T cruzi growth-2 inactive | T cruzi growth-3 inactive | 3T3 cytotox inactive | NIH3T3 tox 2 inconclusive
CC(=O)N[C@H]1CC[C@H](CCNC(=O)Nc2ccc(C(F)(F)F)cc2)O[C@@H]1CO	none
C[C@H](CO)N1C[C@H](C)[C@@H](CN(C)Cc2cncnc2)Oc2ncc(C#Cc3ccccn3)cc2C1=O	T cruzi growth-1 inconclusive | T cruzi growth-2 103 | T cruzi growth-3 inactive | 3T3 cytotox inactive | NIH3T3 tox 2 inactive
C[C@@H]1CN([C@@H](C)CO)C(=O)c2cc(N(C)C)ccc2O[C@@H](C)CCCCO[C@@H]1CN(C)Cc1ccc(C(F)(F)F)cc1	none
C[C@@H]1CN([C@@H](C)CO)C(=O)c2cc(C#Cc3ccccc3F)cnc2O[C@@H]1CN(C)C(=O)Cc1ccccc1	none
CCCC#Cc1ccc2c(c1)O[C@@H](CN(C)C(=O)C1CCC1)[C@@H](C)CN([C@H](C)CO)S2(=O)=O	T cruzi growth-1 104.4 | T cruzi growth-2 109.6 | T cruzi growth-3 inactive | 3T3 cytotox inactive | NIH3T3 tox 2 34.2
C[C@H]1CN([C@@H](C)CO)S(=O)(=O)c2ccc(-c3cccc(F)c3)cc2O[C@H]1CN(C)C(=O)c1cccc(F)c1	none
Cc1noc(C)c1NC(=O)N(C)C[C@H]1Oc2c(NS(=O)(=O)c3cccs3)cccc2C(=O)N([C@H](C)CO)C[C@H]1C	none (no result: C diff HTS)
C[C@H](CO)N1C[C@H](C)[C@@H](CN(C)Cc2ccc(-c3ccccc3)cc2)Oc2ccc(NC(=O)C3CC3)cc2C1=O	none

Bioassay records (PubChem)
